Unmarked numbers belong to inactive results. Activity calls are given as the source filed them. Unless noted, no stated cut-off is given here; in the data, active means inhibition above about 33%; inactive means the rest.
Biological target: Steroidogenic factor 1 (Homo sapiens) (UniProt Q13285)
Sequence (Q13285 whole entry, looked up): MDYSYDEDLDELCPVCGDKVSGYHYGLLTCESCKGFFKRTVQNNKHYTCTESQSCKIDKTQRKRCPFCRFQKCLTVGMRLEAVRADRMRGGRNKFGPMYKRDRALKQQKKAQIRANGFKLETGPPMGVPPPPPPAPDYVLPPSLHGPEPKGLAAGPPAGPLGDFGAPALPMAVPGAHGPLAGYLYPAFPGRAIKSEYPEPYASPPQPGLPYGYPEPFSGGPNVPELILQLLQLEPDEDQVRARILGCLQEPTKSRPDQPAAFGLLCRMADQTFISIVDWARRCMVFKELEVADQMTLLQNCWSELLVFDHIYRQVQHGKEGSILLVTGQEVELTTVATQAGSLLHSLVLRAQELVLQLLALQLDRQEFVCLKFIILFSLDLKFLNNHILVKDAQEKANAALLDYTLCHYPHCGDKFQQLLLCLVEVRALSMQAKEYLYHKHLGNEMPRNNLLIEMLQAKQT
Assay: inverse agonism at SF1 nuclear receptor – cell-based, luminescence, high throughput, counter-screen for LRH-1 inverse agonist project (AID 651614; in the data active means inhibition above about 44%;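 further: cells cotransfected with StAR promoter reporter and SF1 expression vector; 0% = vehicle on cells with receptor and 100% = vehicle on cells lacking receptor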)
Conditions: cell-based SF1 luciferase reporter, at 3.6 µM, hits give high values
For C/C(=N\NC(N)=S)C1(C)CCCCC1, the inhibition was 53.3% (active).
For COc1ccc(N2C(=O)C(Cl)=C(N3CCOCC3)C2=O)cc1, the inhibition was 7.54%.
In the case of CCNc1cc(N2CCCC2)ccc1[N+](=O)[O-], the inhibition is reported as 44% (active).
In the case of CCOc1cc(S(=O)(=O)NCc2ccncc2)ccc1Cl, the inhibition is reported as 57.9% (active).
With Cc1nc2cc(N3CCCCC3)c(NC(=O)c3cccnc3)cc2c(=O)n1Cc1ccccc1 the inhibition was 57.2% (active).
In the case of CCCN(CC(=O)Nc1ccc(C(C)=O)cc1)CC(=O)Nc1ccccc1C, the inhibition is reported as 56% (active).
With COc1ccc(NC(=O)COC(=O)CNC(=O)c2cc(OC)c(OC)c(OC)c2)cc1 the inhibition was 50.5% (active).
Compound N#Cc1c2c(c(NCCOCCO)n3c1nc1ccccc13)CCCC2 has an inhibition of 31.7%.
Work on Cc1cc(OCC(=O)N2CCC(O)CC2)c2c(C)cc(=O)oc2c1 yielded an inhibition of 35.2%.
In the case of O=C(COc1ccc(Nc2ccccc2)cc1)Nc1ccncc1, the inhibition is reported as 51.6% (active).
For O=C(Nc1ccc2oc(-c3ccncc3)nc2c1)c1ccc([N+](=O)[O-])o1, the inhibition was 66.2% (active).
With COc1ccc(-c2cc(-c3ccc(O)cc3)nc(N)c2C#N)cc1 the inhibition was 49% (active).
For CCN(Cc1ccccc1)c1ccc(/C=N/NC(=O)c2cccc(S(=O)(=O)N3CCOCC3)c2)cc1, the inhibition was 62.3% (active).
With Cc1ccc(NC(=O)CN2C(=O)NC(C)(CC(C)C)C2=O)c(Br)c1 (stereo unspecified) the inhibition was 61.6% (active).
NC(=O)C1CCN(C(=O)COc2ccc3c4c(c(=O)oc3c2)CCC4)CC1 showed an inhibition of 36.4%.
With CCOc1cc(/C=N/Nc2nnc(C)n2N)ccc1O the inhibition was 22.2%.
In the case of O=C(COC(=O)c1ccc[n+]([O-])c1)Nc1ccc([N+](=O)[O-])cc1Cl, the inhibition is reported as 56.2% (active).
CCOc1ccc(S(=O)(=O)Nc2nc3ccccc3nc2N2CCN(C)CC2)cc1 showed an inhibition of 24.1%.
In the case of COc1ccc(OC)c(NS(=O)(=O)c2ccc(SC)cc2)c1, the inhibition is reported as 54.2% (active).
In the case of O=C(c1ccc([N+](=O)[O-])o1)N1CCN(c2nc3c(Cl)cccc3s2)CC1, the inhibition is reported as 61.3% (active).
For O=C(Nc1cc(Cl)ccc1-n1cncn1)c1ccc([N+](=O)[O-])o1, the inhibition was 61.8% (active).
For COc1cc(C2c3cc4c(cc3OC(Nc3ccc(C(=O)O)cc3)C2C)OCO4)cc(OC)c1OC (stereo unspecified), the inhibition was 60.9% (active).
Compound O=C(N/N=C/c1ccc(Sc2ccccn2)o1)c1cccc([N+](=O)[O-])c1 has an inhibition of 40%.
In the case of c1ccc(-n2nnnc2-c2cccc3ccccc23)cc1, the inhibition is reported as 62.6% (active).
For CCCCCCCn1ccc(=N)cc1, the inhibition was 77.7% (active).
With CC(/C=C(\NC(=O)c1ccccc1)C(=O)N=Nc1c(O)[nH]c2ccc(C)cc12)=C\c1ccccc1 the inhibition was 30.2%.

System: not listed separately
Assay: compounds suppressing VP16-driven luciferase signal – cell-based, luminescence, high throughput, counter-screen for LRH-1 inverse agonist project (AID 651615)
Conditions: Gal4-VP16 luciferase reporter cells, at 3.6 µM, hits give high values
Work on COc1ccc(-c2cc(C(F)F)n3ncc(C(=O)N4CCc5ccccc5C4)c3n2)cc1 yielded an inhibition of -2.06%.
In the case of Cc1cc(NCCCCCCCNc2cc(C)nc3cc([N+](=O)[O-])ccc23)c2ccc([N+](=O)[O-])cc2n1, the inhibition is reported as 39.7% (active).
With CC(=O)c1ccc(NC(=O)COc2ccccc2C(=O)Nc2ccccc2)cc1 the inhibition was -21.9%.
For CCN1CCN(c2ccc(S(=O)(=O)N3CCCCC3)cc2NC(=O)/C=C/c2ccc([N+](=O)[O-])cc2)CC1, the inhibition was 3.5%.
Work on O=C(NCc1cccnc1)c1ccc(NC(=O)c2ccc(Br)cc2)cc1 yielded an inhibition of 18.5%.
For Cn1c(=O)c2c(nc(CN3CCOCC3)n2CC(=O)c2ccccc2)n(C)c1=O, the inhibition was 5.48%.
Compound c1ccc(-c2nc(NCc3cccnc3)c3oc4ccccc4c3n2)cc1 has an inhibition of -22.9%.
For Cc1ccccc1C(=O)NC1CCN(CC(=O)Nc2ccc(Br)cc2)CC1, the inhibition was 15.4%.
Compound CN(C)S(=O)(=O)c1ccc(C(=O)NCc2ccc3[nH]c4c(c3c2)CCCC4)cc1 has an inhibition of -9.28%.
COc1ccc(-c2nnc(NC(=O)c3ccc([N+](=O)[O-])o3)o2)c(OC)c1 gave an inhibition of 10.2%.
Cc1cc(Cl)ccc1NC(=O)CN1C(=O)C(=O)N(C2CCCC2)C1=O showed an inhibition of 1.38%.
Compound COc1ccc(N2CCN(C(=O)c3ccc(CNS(=O)(=O)c4cccc(OC)c4)cc3)CC2)cc1 has an inhibition of 6.88%.
Work on CCC(NC(=O)c1cc(COc2cc(C)c(Cl)c(C)c2)on1)c1ccncc1 (stereo unspecified) yielded an inhibition of 8.52%.
With O=C(CCl)Nc1ccc2c(c1)OCO2 the inhibition was -14.7%.
C/C(=N\NC(N)=S)C1(C)CCCCC1 showed an inhibition of 29.4%.
Work on COc1ccc(N2C(=O)C(Cl)=C(N3CCOCC3)C2=O)cc1 yielded an inhibition of 7.03%.
With CCNc1cc(N2CCCC2)ccc1[N+](=O)[O-] the inhibition was -8.79%.
With CCOc1cc(S(=O)(=O)NCc2ccncc2)ccc1Cl the inhibition was 55.6% (active).
Work on Cc1nc2cc(N3CCCCC3)c(NC(=O)c3cccnc3)cc2c(=O)n1Cc1ccccc1 yielded an inhibition of -17%.
Work on CCCN(CC(=O)Nc1ccc(C(C)=O)cc1)CC(=O)Nc1ccccc1C yielded an inhibition of 9.79%.
In the case of COc1ccc(NC(=O)COC(=O)CNC(=O)c2cc(OC)c(OC)c(OC)c2)cc1, the inhibition is reported as -7.21%.
Work on N#Cc1c2c(c(NCCOCCO)n3c1nc1ccccc13)CCCC2 yielded an inhibition of -0.15%.
Compound Cc1cc(OCC(=O)N2CCC(O)CC2)c2c(C)cc(=O)oc2c1 has an inhibition of -6.7%.
With O=C(COc1ccc(Nc2ccccc2)cc1)Nc1ccncc1 the inhibition was 41.4% (active).
Compound O=C(Nc1ccc2oc(-c3ccncc3)nc2c1)c1ccc([N+](=O)[O-])o1 has an inhibition of -13.7%.
Compound COc1ccc(-c2cc(-c3ccc(O)cc3)nc(N)c2C#N)cc1 has an inhibition of -19.5%.
With CCN(Cc1ccccc1)c1ccc(/C=N/NC(=O)c2cccc(S(=O)(=O)N3CCOCC3)c2)cc1 the inhibition was 28%.
Compound Cc1ccc(NC(=O)CN2C(=O)NC(C)(CC(C)C)C2=O)c(Br)c1 (stereo unspecified) has an inhibition of -6.87%.
For NC(=O)C1CCN(C(=O)COc2ccc3c4c(c(=O)oc3c2)CCC4)CC1, the inhibition was -10.9%.
With CCOc1cc(/C=N/Nc2nnc(C)n2N)ccc1O the inhibition was 2.17%.
Work on O=C(COC(=O)c1ccc[n+]([O-])c1)Nc1ccc([N+](=O)[O-])cc1Cl yielded an inhibition of 1.26%.
With CCOc1ccc(S(=O)(=O)Nc2nc3ccccc3nc2N2CCN(C)CC2)cc1 the inhibition was -4.2%.
In the case of COc1ccc(OC)c(NS(=O)(=O)c2ccc(SC)cc2)c1, the inhibition is reported as 14.8%.
For O=C(c1ccc([N+](=O)[O-])o1)N1CCN(c2nc3c(Cl)cccc3s2)CC1, the inhibition was 3.24%.
With O=C(Nc1cc(Cl)ccc1-n1cncn1)c1ccc([N+](=O)[O-])o1 the inhibition was -24.7%.
For COc1cc(C2c3cc4c(cc3OC(Nc3ccc(C(=O)O)cc3)C2C)OCO4)cc(OC)c1OC (stereo unspecified), the inhibition was 26.4%.
O=C(N/N=C/c1ccc(Sc2ccccn2)o1)c1cccc([N+](=O)[O-])c1 showed an inhibition of 10.4%.
In the case of c1ccc(-n2nnnc2-c2cccc3ccccc23)cc1, the inhibition is reported as 23%.
For CCCCCCCn1ccc(=N)cc1, the inhibition was 67.9% (active).
Work on CC(/C=C(\NC(=O)c1ccccc1)C(=O)N=Nc1c(O)[nH]c2ccc(C)cc12)=C\c1ccccc1 yielded an inhibition of 14.1%.
